HT1080NT lethal: kills 2HG-producing HT-1080-NT fibrosarcoma cells | AID 686970 | Potency, µM (series often up to 46.1 µM), for inactives: top-dose activity, negative = less viability, most hits filed as cytotoxic | HT-1080-NT fibrosarcoma viability, CellTiter-Glo ATP luminescence, 48 h | 360,000 tested, 1.6% active;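 note: NT is the 2HG producing partner of a matched IDH1 knockdown line; 0% = DMSO-treated cells and -100% = media-only wells without cells; nearly all actives have a fitted effect of over 55% in size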
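Toxicity toward the 2HG-producing NT line was scored as %Activity, normalised to DMSO and no-cell wells, from CellTiter-Glo luminescence after 48 hours' treatment.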
MCF10A rereplic: induces DNA re-replication in MCF 10a normal breast cells. MCF 10A DNA re-replication, Hoechst nuclear intensity, 48 h. Potency, µM (titrated, usually from 46.1 µM), inactives show at the highest dose activity, positive = re-replication, most hits filed as activators. 350,000 tested, 2.9% active. AID 624296; note: % of control where 0% means no effect; nearly all actives have a fitted effect of over 50% in size
KB-V1 cytotox: KB-V1 MDR subline cytotoxicity; KB-V1 MDR cells viability, CellTiter-Glo, 72 h; Potency, µM (series often up to 46.1 µM), hits mostly cytotoxic; 400,000 tested, 3.4% active; AID 1347076; note: % is set by controls: 0 for no effect and ±100 for the full control effect; nearly all actives have a fitted effect of over 60% in size
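Following 72 h at 37 degrees C with compound, KB-V1 cell viability was read by CellTiter-Glo luminescence, medium being phenol-red-free DMEM plus 10% FBS; concentration-response parameters came from normalized, curve-fitted qHTS data.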
KB-3-1 cytotox: kills parental KB-3-1 adenocarcinoma cells; KB-3-1 viability, CellTiter-Glo ATP luminescence, 72 h; Potency, µM (highest dose often 46.1 µM), hits mostly cytotoxic; 400,000 tested, 1.4% active; note: % is set by controls: 0 for no effect and ±100 for the full control effect; nearly all actives have a fitted effect of over 60% in size
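Parental KB-3-1 viability, qHTS format: 72 h compound exposure, 37 °C; CellTiter-Glo; media-only wells and DMSO plates as controls; concentration-effect fits on corrected data.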
SW480 rerep: inducers of DNA re-replication in SW480 colon cancer cells | SW480 DNA re-replication, Hoechst DNA content imaging, 48 h | Potency, µM (top dose mostly 46.1 µM), inactives show at the highest dose re-replication activation, most hits filed as activators | AID 624297 | 340,000 tested, 1.8% active; note: % of control where 0% means no effect; nearly all actives have a fitted effect of over 55% in size
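Per well, 250 cells were exposed to pinned compound for 48 hr. Nuclear DNA was visualised with Hoechst (40 min, 37 C) and total object intensity recorded by fluorescence scanning.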
HT1080 IDH1KD tx: kills HT-1080 cells with IDH1 knockdown; 360,000 tested, 2% active; AID 686971; HT-1080 IDH1 knockdown viability, ATP luminescence, 48 h; Potency, µM (highest dose often 46.1 µM), without a hit: at the top dose activity, negative = toxicity, hits mostly cytotoxic;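 note: 0% = DMSO wells and -100% = cell-free medium wells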
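CellTiter-Glo luminescence after 48 h compound exposure at 37 degrees C of IDH1-knockdown HT-1080 cells in 5% FBS RPMI. %Activity scaled between DMSO wells and cell-free media wells, with curves fitted and assigned curve classes.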
* = called active by the depositor; i = inactive; ? = inconclusive; . = not tested or not shown. Most compounds without a hit are left out; they make up all but 8% or so of the library. Calls come from the whole dose curve; as a rule, active = well fitted curve in the direction sought with a large enough effect; inconclusive = small, poorly fitted or top-dose-only effect, or another doubt; inactive = no such curve, though single readings can be large; an effect the other way counts as inactive or inconclusive. Potency is the fitted concentration of half-maximal effect.

SMILES | HT1080NT lethal | MCF10A rereplic | KB-V1 cytotox | KB-3-1 cytotox | SW480 rerep | HT1080 IDH1KD tx
O=C(Nc1ccc(-c2nc3ccccc3o2)c(O)c1)c1cc(Cl)ccc1Cl | . | . | i | i | . | .
CCCCNC(=O)c1nc(-c2cc3ccccc3[nH]2)oc1-c1ccccc1 | -16% | . | 8.2µM* | i | . | -9%
CCOC(=O)c1cccc(N2C(=O)C3C(C(=O)NC4CC4)C4(C)C=CC3(O4)C2C(=O)NC(C)(C)C)c1 (stereo unspecified) | -1% | 5% | i | i | 1% | -8%
CC(=O)Nc1ccc(C(=O)OCc2ccc(Br)cc2)cc1 | -6% | ? | 18µM* | i | 4% | 0%
COc1cc(Cn2c(=O)sc3ccccc32)ccc1OCCC(C)C | . | . | i | i | . | .
CCc1nc(N2CCCCC2C)c2oc3ccccc3c2n1 (stereo unspecified) | ? | ? | 7.3µM* | ? | ? | ?
COc1ccc2nc(Nc3nc(CSc4nc5ccccc5[nH]4)cc(=O)[nH]3)nc(C)c2c1 | ? | 3.7µM* | ? | ? | ? | ?
O=C(O)CN1C(=O)CNC1=O | 14% | 4% | i | i | 3% | 9%
N/C(Cc1cccc2ccccc12)=N\OC(=O)c1ccccc1F | 0% | 0% | . | . | -3% | -14%
C/C(N)=C(/C#N)C(=O)CSc1nc2ccccc2c(=O)n1Cc1ccc(C)cc1 | ? | ? | ? | ? | ? | 16µM*
Cc1ccc(S(=O)(=O)Nc2ccc(Cl)cc2)cc1NC(=O)c1cc2c(s1)CCCC2 | ? | ? | 15µM* | i | 4% | ?
C=C(C)CSc1cc(C)c(C#N)c2nc3ccccc3n12 | -8% | 5.8µM* | i | i | ? | -5%
O=S(=O)(Nc1ccc(N2CCCCC2)cc1)c1ccc(F)cc1 | 3% | 16% | i | i | -11% | 5%
Cc1cc(C)cc(N(C(=O)Cn2nnc(-c3ccccc3)n2)C(C(=O)NC2CCCCC2)c2ccccn2)c1 (stereo unspecified) | 20% | -5% | ? | i | -4% | 16%
CCN(CC)C(=O)C1CCCc2c1[nH]c1ccc(Cl)cc21 (stereo unspecified) | -21% | -7% | i | 6.5µM* | -8% | -23%
CN(C)CCNC(=O)c1ccc2c(=O)n(Cc3ccc(Cl)cc3)c(=S)[nH]c2c1 | 23µM* | ? | i | i | 23µM* | ?
CCCC[n+]1ccn(-c2nc3ccccc3nc2[N-]S(=O)(=O)c2ccc(Br)cc2)c1 | 25% | ? | i | i | 18µM* | 12%
Brc1cc2c(cc1Br)OCCOCCOCCOCCO2 | -3% | ? | i | i | -4% | 0%
Cn1ncc(Cl)c1C(=O)N1CCN(S(=O)(=O)c2cccs2)CC1 | -1% | 2% | i | i | 0% | -4%
COCCNC(=O)/C(C#N)=C/c1ccc(O)c([N+](=O)[O-])c1 | -27% | -3% | i | i | -5% | -29%
COCC(=O)Nc1ccccc1NC(C)=O | 16% | 0% | i | i | -3% | 10%
CN(C)C(=O)Cn1c(=O)n(C)c2ccccc21 | 4% | 15% | i | i | -11% | 11%
CCCC(=O)N(Cc1cc(=O)[nH]c2ccccc12)c1ccccc1C | -5% | -8% | i | ? | 0% | -13%
Cn1nnnc1SCC(=O)c1ccc(Br)s1 | 0% | 0% | i | i | -3% | 11%
O=C(c1c[nH]c(C(=O)C(Cl)(Cl)Cl)c1)c1ccc(F)cc1F | -1% | 3% | i | i | ? | -1%
COC(=O)[C@@]1(Cc2ccc(F)cc2)[C@H]2c3cc(C(=O)N4CCCC4)n(CCF)c3C[C@H]2CN1C(=O)c1ccccc1 | ? | . | ? | ? | . | -14%
COC(=O)c1ccccc1NC(=O)CCS(=O)(=O)c1ccc(Br)cc1 | 12% | 8% | i | i | -4% | 6%
